This is an account of results in PubChem BioAssay (NCI).

Test systems include SK-MEL-2 melanoma; EKVX NSCLC; SN12C renal; UO-31 renal; TK-10 renal; ACHN renal; A498 renal; CCRF-CEM leukemia; MOLT-4 leukemia; SR leukemia.
What all share (test): NCI-60 one-dose screen, 48 h (100 = growth as untreated, 0 = no growth, -100 = all killed)
What all share (details): 10 µM unless noted

Compounds without any hit were thinned out: in the full panel of roughly 83,000, 20% have a hit.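 Cell lines were cultured in 96-well plates, exposed to a single compound concentration, and assessed for percent growth 48 hours later.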 Values without a mark were called inactive. Active and inactive are the calls of the source. The calls were made as follows: active = growth percent below 10; inactive = the rest.

Take `c1ccc2c3c([nH]c2c1)C(c1ccc(C2NCCc4c2[nH]c2ccccc42)cc1)NCC3` (stereo not drawn): the growth was -13% (active) in the test with SK-MEL-2 melanoma; 20.6% in the test with EKVX NSCLC; 41.6% with SN12C renal; -0.102% (active) with UO-31 renal; 63.4% in the test on TK-10 renal; -73.1% (active) in the test with ACHN renal. Further, the growth with A498 renal is 116%; with CCRF-CEM leukemia, -16.7% (active); in the test on MOLT-4 leukemia, -62% (active); with SR leukemia, -51.5% (active).

With `COc1cc(/C=C/C(=O)/C=C/c2cc3ccc(Cl)cc3n(Cc3ccccc3)c2=O)ccc1O`, the growth in the test on SK-MEL-2 melanoma was -13.2% (active); in the test with EKVX NSCLC, 8.91% (active); in the test on SN12C renal it was -18.4% (active); in the test with UO-31 renal, -88.9% (active); in the test on TK-10 renal, 13.8%; with ACHN renal it was -15.4% (active). Also, the growth in the test on A498 renal is 69.2%; with CCRF-CEM leukemia, 3.16% (active); in the test with MOLT-4 leukemia, 5.11% (active); in the test on SR leukemia, 1.8% (active).

Consider `COc1cc(NCC(=O)Nc2cc(Nc3cccc(C(F)(F)F)c3)ncn2)c(Cl)c(OC)c1Cl`, for which the growth is 89.5% in the test with SK-MEL-2 melanoma; 90.6% in the test on EKVX NSCLC; 101% in the test with SN12C renal; 64.2% in the test with UO-31 renal; 101% with TK-10 renal; 95.7% with ACHN renal. For the same molecule, the growth was 71.5% in the test with A498 renal, 72.5% with CCRF-CEM leukemia, 76.2% in the test with MOLT-4 leukemia and 72.2% with SR leukemia.

As to `C=CCn1c(SCC(=O)Nc2ccc(C(=O)/C=C/c3cc(OC)c(OC)c(OC)c3)cc2)nnc1-c1ccccc1`, the growth with SK-MEL-2 melanoma is 101%; with EKVX NSCLC, 95.8%; in the test with SN12C renal, 93.1%; in the test with UO-31 renal, 78.3%; with TK-10 renal, 108%; in the test with ACHN renal, 103%. The growth was 87.5% in the test on A498 renal, 57.1% with CCRF-CEM leukemia, 76.9% with MOLT-4 leukemia and 32.5% in the test with SR leukemia.

For the molecule `CC(C)CSc1nc(Nc2ccccc2)c(C#N)c(-c2ccc(F)cc2)n1`, the growth in the test on SK-MEL-2 melanoma was 78.8%; in the test on EKVX NSCLC, 23.2%; in the test with SN12C renal, -26% (active); with UO-31 renal, -3.98% (active); in the test with TK-10 renal it was -22.9% (active); with ACHN renal it was -43.2% (active). Moreover, the growth in the test on A498 renal is -0.717% (active); with CCRF-CEM leukemia it was 31.1%; in the test on MOLT-4 leukemia, 65.5%; in the test on SR leukemia it was -11.1% (active).

Consider `CCCCC(=O)Nc1c(C(=O)Nc2ccccc2)sc2nc3c(cc12)C(OC(=O)CCCC)CCC3` (stereo not drawn), for which the growth was 93.8% in the test on SK-MEL-2 melanoma; 91.9% in the test on EKVX NSCLC; 96.9% in the test with SN12C renal; 89% with UO-31 renal; 98.2% with TK-10 renal; 115% in the test on ACHN renal. Moreover, the growth with A498 renal was 64.7%; with CCRF-CEM leukemia, 69.8%; in the test on MOLT-4 leukemia, 75.9%; in the test with SR leukemia, -10.6% (active).

On to `c1ccc(-c2n(Cc3ccc4ccccc4n3)cc[n+]2Cc2ccc3ccccc3n2)cc1`, for which the growth was -5.81% (active) in the test with SK-MEL-2 melanoma; 70.2% with EKVX NSCLC; 22.1% in the test with SN12C renal; 76.5% with UO-31 renal; 58.7% with TK-10 renal; 96.8% with ACHN renal. For the same molecule, the growth in the test on A498 renal was 56.1%; with CCRF-CEM leukemia it was 28.4%; with MOLT-4 leukemia, 37.9%; in the test on SR leukemia, 25.1%.

As for `COc1ccc(-c2nc(C#N)c(NCC(c3ccco3)N3CCCC3)o2)cc1` (stereo not drawn), the growth was 53.3% in the test on SK-MEL-2 melanoma; 54.2% in the test with EKVX NSCLC; 49.5% in the test on SN12C renal; 51.5% in the test with UO-31 renal; 82.1% in the test with TK-10 renal; 43.9% in the test with ACHN renal. Moreover, the growth in the test on A498 renal was 42.6%; with CCRF-CEM leukemia, 18.4%; in the test with MOLT-4 leukemia, 29.7%; with SR leukemia, 21.1%.

As for `CCOCc1nc2ccccc2c(=O)[nH]1`, the growth was 113% in the test with SK-MEL-2 melanoma; 95.8% in the test on EKVX NSCLC; 98% with SN12C renal; 92.9% in the test on UO-31 renal; 102% in the test with TK-10 renal; 105% in the test on ACHN renal. Besides, the growth is 105% with A498 renal, 97.1% in the test on CCRF-CEM leukemia, 105% in the test with MOLT-4 leukemia and 103% in the test on SR leukemia.

Regarding `Cc1ccc(C2=N[C@H]3CCC[C@@H]3N(c3ccccc3)C(C(Cl)Cl)=N2)cc1`, the growth in the test on SK-MEL-2 melanoma is 96.8%; in the test on EKVX NSCLC, 98.4%; with SN12C renal, 107%; in the test on UO-31 renal, 81.9%; with TK-10 renal, 100%; in the test on ACHN renal, 98%. For the same molecule, the growth was 112% with A498 renal, 96.4% in the test with CCRF-CEM leukemia, 94.3% in the test with MOLT-4 leukemia and 95.8% in the test on SR leukemia.

On to `Cc1ccc(-c2nc(C#N)c(S(=O)(=O)N(C)CCO)o2)cc1`, for which the growth is 80.4% in the test on SK-MEL-2 melanoma; 107% in the test with EKVX NSCLC; 51% in the test with SN12C renal; 78.4% with UO-31 renal; 116% with TK-10 renal; 60.7% in the test on ACHN renal. The growth was 114% in the test on A498 renal, 2.67% (active) in the test with CCRF-CEM leukemia, 7.32% (active) in the test with MOLT-4 leukemia and 10.8% in the test on SR leukemia.

On to `O=C(O)c1cn(C2CC2)c2cc(N3CCN(Cc4nnc(Nc5ccccc5)o4)CC3)c(F)cc2c1=O`, for which the growth in the test on SK-MEL-2 melanoma was 101%; in the test with EKVX NSCLC it was 103%; in the test with SN12C renal, 109%; with UO-31 renal it was 92.5%; with TK-10 renal it was 112%; with ACHN renal, 103%. Besides, the growth in the test on CCRF-CEM leukemia was 92%; with MOLT-4 leukemia it was 98.5%; in the test with SR leukemia it was 97.7%.

Consider `CN(C)c1ccc(-c2ccc3[nH]c(=O)nc(-c4ccc(F)cc4)c3c2)cn1`, for which the growth with SK-MEL-2 melanoma is 30.8%; with EKVX NSCLC, 55.9%; in the test with SN12C renal, 45.3%; in the test with UO-31 renal it was 52.9%; with TK-10 renal it was 73.7%; in the test on ACHN renal, 52.3%. Besides, the growth in the test with A498 renal is 18.5%; in the test with CCRF-CEM leukemia, 12%; in the test with MOLT-4 leukemia, 28.1%; with SR leukemia, 18.3%.

With `CCOC(=O)c1cnn(-c2nc(-c3ccc(F)cc3)c(C#N)c(N3CCOCC3)n2)c1N`, the growth with SK-MEL-2 melanoma is 90%; in the test with EKVX NSCLC, 92.9%; in the test with SN12C renal, 93.9%; in the test with UO-31 renal, 74.1%; in the test with TK-10 renal, 64%; in the test on ACHN renal, 95.7%. Moreover, the growth is 71.3% in the test with A498 renal, 92.8% with CCRF-CEM leukemia, 90.4% with MOLT-4 leukemia and 81.9% with SR leukemia.

On to `N#Cc1nc(-c2ccccc2)oc1S(=O)(=O)NCC(c1ccc(Cl)cc1)N1CCCCC1` (stereo not drawn), for which the growth is 72.2% with SK-MEL-2 melanoma; 106% in the test with EKVX NSCLC; 65.6% with SN12C renal; 65.5% with UO-31 renal; 112% in the test with TK-10 renal; 82.7% in the test on ACHN renal. Also, the growth with A498 renal was 102%; with CCRF-CEM leukemia, 1.94% (active); with MOLT-4 leukemia, 1.32% (active); in the test with SR leukemia, 12.2%.

Regarding `Cc1c(C(=O)Nc2nc3ccccc3[nH]2)cnn1-c1ccccn1`, the growth is 105% with SK-MEL-2 melanoma; 103% in the test on EKVX NSCLC; 114% in the test on SN12C renal; 104% with UO-31 renal; 98.3% with TK-10 renal; 114% with ACHN renal. Moreover, the growth in the test with A498 renal is 96.4%; in the test with CCRF-CEM leukemia it was 90.8%; in the test on MOLT-4 leukemia it was 77.5%; in the test with SR leukemia, 83.8%.

`O=C1NC(SCc2ccc(F)cc2)=N/C1=C/c1cccc(OCc2ccc(Cl)cc2)c1`: the growth in the test on SK-MEL-2 melanoma was 99.4%; in the test on EKVX NSCLC, 66.3%; with SN12C renal, 22.1%; in the test on UO-31 renal it was -38.2% (active); in the test on TK-10 renal, -5.9% (active); with ACHN renal it was -53.7% (active). Moreover, the growth in the test on CCRF-CEM leukemia was 54.8%; in the test on MOLT-4 leukemia it was 51.2%; in the test with SR leukemia, 20.6%.

As to `O=C1C(=O)c2c(nc3ccc(Br)cn23)-c2ccccc21`, the growth in the test on SK-MEL-2 melanoma is -73.5% (active); in the test with EKVX NSCLC it was -71.4% (active); with SN12C renal, -89% (active); in the test with UO-31 renal, -100% (active); with TK-10 renal, -100% (active); in the test with ACHN renal it was -100% (active). The growth with CCRF-CEM leukemia is -32.5% (active); in the test on MOLT-4 leukemia, -55.1% (active); in the test on SR leukemia it was -27.6% (active).

`O=C(Nc1cc(=O)[nH]c(=O)[nH]1)C(Cl)Cl`: the growth was 105% in the test on SK-MEL-2 melanoma; 114% with EKVX NSCLC; 98% with SN12C renal; 88.8% in the test with UO-31 renal; 101% with TK-10 renal; 100% in the test on A498 renal. Besides, the growth in the test on CCRF-CEM leukemia was 96%; in the test with MOLT-4 leukemia it was 98.4%; with SR leukemia, 98.6%.

As to `Nc1ccccc1NC(=O)c1ccc(CSc2nc(N3CCOCC3)c3cccn3n2)cc1`, the growth in the test with SK-MEL-2 melanoma was -28.9% (active); with EKVX NSCLC, 25.8%; in the test with SN12C renal it was 16.6%; with UO-31 renal, -24.8% (active); with TK-10 renal it was -10.7% (active); in the test on ACHN renal, 16.3%. Further, the figures for the growth with CCRF-CEM leukemia, with MOLT-4 leukemia and in the test on SR leukemia were 5.4% (active), 1.08% (active) and 13.4%, respectively.

For the molecule `CC(C)(C)c1ccc2oc(=O)n(SC(Cl)(Cl)Cl)c2c1`, the growth is 93.9% in the test with SK-MEL-2 melanoma; 92.2% with EKVX NSCLC; 102% in the test on SN12C renal; 94.9% in the test on UO-31 renal; 92.4% in the test with TK-10 renal; 106% in the test on ACHN renal. The growth is 83.5% in the test with CCRF-CEM leukemia, 77.2% in the test on MOLT-4 leukemia and 92.3% in the test on SR leukemia.

Take `CCc1c(C(=O)N[C@@H](C(=O)OCc2ccccc2)C(C)O)[nH]c2ccc(Cl)cc12` (stereo partly drawn): the growth with SK-MEL-2 melanoma is 106%; with EKVX NSCLC it was 73.8%; in the test with SN12C renal, 66.6%; in the test with UO-31 renal, 11.7%; in the test with TK-10 renal, 33.6%; in the test on ACHN renal it was 8.62% (active). Further, the growth was 79.6% in the test on CCRF-CEM leukemia, 91.5% with MOLT-4 leukemia and 35.1% in the test on SR leukemia.
